# Screening results: PubChem, Broad Institute
# The entries come from a sample that favours hits as a whole.
# miR122 inh: miR-122 sensor activation | AID 623901 | Huh7 psiCHECK-miR122 Renilla luciferase sensor, 48 h | actives 0.14% (n = 340,000) | activation, % at 12.5 µM;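 active = mean activation of 30% or more, with every replicate also reaching 30%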;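 also: 0% = median of neutral control wells and 100% = median of positive control wells; higher luciferase signal means stronger suppression of miR-122 activity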
# * hit, by the source's call.
SMILES,miR122 inh
COCC(=O)N(C)C[C@H]1Oc2cc(-c3cccc(F)c3)ccc2S(=O)(=O)N([C@@H](C)CO)C[C@H]1C,13
CO[C@@H]1CN(C)C(=O)c2cc(NC(C)=O)ccc2OC[C@@H](C)N(C(=O)c2ccccc2)C[C@@H]1C,-3
CCCNC(=O)NC[C@@H]1[C@@H](c2ccc(C3=CCCC3)cc2)[C@H](CO)N1C(=O)CC,-343
C[C@@H]1CN([C@@H](C)CO)S(=O)(=O)c2ccc(C3=CCCCC3)cc2O[C@H]1CN(C)S(C)(=O)=O,4
CC(C)C#Cc1ccc2c(c1)O[C@H](CN(C)C(=O)CN(C)C)[C@@H](C)CN([C@H](C)CO)S2(=O)=O,-7
COc1cccc(C#Cc2ccc3c(c2)O[C@H](CN(C)C(=O)c2ccccn2)[C@@H](C)CN([C@@H](C)CO)S3(=O)=O)c1,-33
Cc1cc(C)nc(NS(=O)(=O)c2ccc(NC(=S)NC(=O)C3CCCC3)cc2)n1,62*
C[C@H]1CN([C@@H](C)CO)C(=O)c2cc(C#CC3CC3)cnc2O[C@H]1CN(C)C,2
COc1cccc(NC(=O)N(C)C[C@@H]2Oc3cc(C#Cc4ccccc4)ccc3S(=O)(=O)N([C@H](C)CO)C[C@@H]2C)c1,4
C[C@H]1CN([C@@H](C)CO)C(=O)c2cc(-c3ccc(F)cc3)cnc2O[C@H]1CN(C)C(=O)c1cccnc1,5
COc1ccc(C#Cc2ccc3c(c2)O[C@H](CN(C)C)[C@@H](C)CN([C@@H](C)CO)S3(=O)=O)cc1,-11
C[C@H]1CN([C@@H](C)CO)C(=O)c2cc(-c3cncnc3)cnc2O[C@H]1CN(C)Cc1ccncc1,3
O=C(Nc1ccc(Br)c(Cl)c1)c1ccco1,-144
COCC(=O)Nc1ccc2c(c1)C(=O)N(C)C[C@H](OC)[C@H](C)CN(C(=O)COC)[C@H](C)CO2,-2
COc1cccc(NC(=O)N(C)C[C@@H]2Oc3ncc(C#Cc4cccnc4)cc3C(=O)N([C@@H](C)CO)C[C@@H]2C)c1,8
COc1cc2c(cc1OC)C(c1ccc(-c3ccc(Cl)c(Cl)c3)o1)=NCC2,44*
COc1ccc(/C=C/C(=O)c2ccc[nH]2)c(OC)c1OC,32*
C[C@@H]1CN([C@H](C)CO)S(=O)(=O)c2ccc(C#Cc3cccnc3)cc2O[C@@H]1CN(C)CC1CCOCC1,-25
O=C(Nc1ccc(F)cc1)N1C[C@H]2[C@@H](c3ccccc31)[C@H](CO)N2C(=O)c1ccncc1,50*
Cc1ccc(-c2cnc3c(c2)C(=O)N([C@H](C)CO)C[C@H](C)[C@H](CN(C)C(=O)c2ccncc2)O3)cc1,-3
COC(=O)c1ccc(NS(=O)(=O)c2cc(C)ccc2OC)cc1,-150
C[C@@H]1CN([C@H](C)CO)S(=O)(=O)c2ccc(C3=CCCCC3)cc2O[C@@H]1CN(C)S(C)(=O)=O,-25
O=C(NC1CCCC1)C(c1ccccc1)N(Cc1ccc2c(c1)OCO2)C(=O)Cc1cccs1 (centres undefined),-90
Cc1ccc(S(=O)(=O)N(C)C[C@@H]2Oc3cc(C#CC4CCCC4)ccc3S(=O)(=O)N([C@@H](C)CO)C[C@@H]2C)cc1,-29
CC(=O)N(C)C[C@@H]1Oc2cc(C#CC3CCCCC3)ccc2S(=O)(=O)N([C@H](C)CO)C[C@H]1C,1
SMILES,miR122 inh
CCCNC(=O)C[C@@H]1CC[C@H]2[C@H](COc3ccc(NC(=O)c4ccc5c(c4)OCO5)cc3C(=O)N2C)O1,-102
COc1ccc(S(=O)(=O)N(C)C[C@@H]2Oc3ncc(/C=C/c4ccccc4)cc3C(=O)N([C@@H](C)CO)C[C@@H]2C)cc1,42*
CCNC(=O)C[C@H]1CC[C@H]2[C@@H](COc3ccc(NC(=O)c4ccccc4)cc3C(=O)N2C)O1,50*
C[C@H](CO)N1C[C@H](C)[C@H](CN(C)C(=O)c2ccncc2)Oc2cc(C#C[C@@H](C)O)ccc2S1(=O)=O,9
C[C@@H]1CN([C@@H](C)CO)C(=O)Cc2cc(N(C)C)ccc2O[C@@H]1CN(C)Cc1ccc(C(=O)Nc2ccccc2N)cc1,-142
CCC(=O)Nc1ccc2c(c1)C(=O)N(C)C[C@H](OC)[C@H](C)CN(C(C)=O)[C@@H](C)CO2,0
CN(C(=O)C12CC3CC(CC(C3)C1)C2)C1CCS(=O)(=O)C1 (centres undefined),36*
Cc1cc(C)c(C)c(S(=O)(=O)NCc2ccncc2)c1C,-122
CCC(=O)N(C)C[C@H]1Oc2cc(-c3cccc(C#N)c3)ccc2S(=O)(=O)N([C@H](C)CO)C[C@H]1C,9
C[C@@H]1CN([C@@H](C)CO)C(=O)c2cc(-c3cncnc3)cnc2O[C@H]1CN(C)Cc1ccc(F)cc1,5
C[C@@H]1CN([C@@H](C)CO)C(=O)c2cc(/C=C/c3ccccc3)cnc2O[C@H]1CN(C)C(=O)C1CCOCC1,-3
C[C@H](CO)N1C[C@H](C)[C@H](CN(C)C(=O)Cc2ccccn2)Oc2cc(-c3ccc(C(=O)N(C)C)cc3)ccc2S1(=O)=O,4
CCOc1ccc(S(=O)(=O)Nc2cc(C)ccn2)c2ccccc12,-237
CCOC(=O)C1CCN(C(c2cccnc2)c2c(NC(=O)c3ccco3)sc(C)c2C)CC1 (centres undefined),39*
COc1ccc(NS(=O)(=O)c2ccc(OC)c3ccccc23)cn1,-356
C[C@@H]1CN([C@H](C)CO)C(=O)c2cc(NC(=O)Cc3ccccc3)ccc2O[C@@H](C)CCCCO[C@H]1CN(C)Cc1ccc(C(F)(F)F)cc1,31*
COc1ccc(-c2cnc3c(c2)C(=O)N([C@H](C)CO)C[C@H](C)[C@H](CN(C)C(=O)C2CCOCC2)O3)cc1,-4
C[C@@H]1CN([C@@H](C)CO)C(=O)c2cc(C#C[C@@H](C)O)cnc2O[C@H]1CN(C)C(=O)CN(C)C,4
C[C@H]1CN([C@@H](C)CO)S(=O)(=O)c2ccc(-c3ccncc3)cc2O[C@H]1CN(C)Cc1cncnc1,-8
C[C@@H]1CN([C@H](C)CO)S(=O)(=O)c2ccc(C#C[C@@H](C)O)cc2O[C@@H]1CN(C)C(=O)Cc1ccccn1,-4
C[C@H](CO)N1C[C@H](C)[C@H](CN(C)C(=O)Nc2ccc3c(c2)OCO3)Oc2ncc(-c3ccccc3)cc2C1=O,1
COCC#Cc1cnc2c(c1)C(=O)N([C@@H](C)CO)C[C@@H](C)[C@@H](CN(C)Cc1ccccc1)O2,0
COc1ccc(C#Cc2cnc3c(c2)C(=O)N([C@@H](C)CO)C[C@H](C)[C@H](CN(C)CC2CCCC2)O3)cc1,11
CC(C)CC#Cc1cnc2c(c1)C(=O)N([C@@H](C)CO)C[C@@H](C)[C@H](CN(C)C(=O)Cc1ccccc1)O2,6
C[C@@H]1CN([C@H](C)CO)C(=O)Cc2cc(NC(=O)Nc3cccc4ccccc34)ccc2O[C@@H]1CN(C)C(=O)Nc1cccc2ccccc12,-99
CC(C)C#Cc1cnc2c(c1)C(=O)N([C@H](C)CO)C[C@H](C)[C@@H](CN(C)C(=O)CC1CC1)O2,-5
CCS(=O)(=O)Nc1ccc2c(c1)C(=O)N(C)[C@@H]1CC[C@@H](CC(=O)NCCCN3CCOCC3)O[C@H]1CO2,68*
C[C@@H]1CN([C@H](C)CO)C(=O)c2cc(C#Cc3ccccc3F)cnc2O[C@@H]1CN(C)S(=O)(=O)c1ccccc1,3
C[C@@H]1CN([C@@H](C)CO)S(=O)(=O)c2ccc(-c3ccc(C(=O)N(C)C)cc3)cc2O[C@H]1CN(C)C(=O)C1CCOCC1,-11
